Data reported in PubChem BioAssay AID504832 (National Center for Advancing Translational Sciences (NCATS), 2011).
About 18,000 (5.8%) of roughly 310,000 compounds were called active. A call without a number means that no potency is given here. Inconclusive results (about 22%) are left out. This is one part of a sample in which actives are shown more often than they occur. Calls come from the whole dose curve; as a rule, active = well fitted inhibition curve with a large enough effect; inconclusive = small, poorly fitted or top-dose-only effect, or another doubt; inactive = no such curve, though single readings can be large or run the other way.

Experiment: Primary qHTS for delayed death inhibitors of the malarial parasite plastid, 48 hour incubation
Conditions: P. falciparum luciferase growth in erythrocytes; series mostly up to 28.7 µM
Procedure, shortened: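 Read-out is firefly luciferase luminescence from an integrated reporter in P. falciparum, so falling signal marks reduced parasite growth. Infected erythrocytes were at 2% hematocrit and 0.1% parasitemia (final) in Albumax-supplemented RPMI 1640.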
Potency is the fitted concentration of half-maximal effect.

Row | Structure (SMILES) | Potency
1 | Cc1cc(C)nc(N/N=C/c2c(CO)cnc(C)c2O)n1 | 10.4 µM (active)
2 | COc1ccc(NC(=S)NCCNC(C)=O)cc1 | inactive
3 | CC(NC(=O)c1ccccc1C(=O)O)c1ccc(-n2ccnc2)cc1 (stereo unspecified) | inactive
4 | CC(NC(=O)CSc1nc2c(cc1C#N)CN(C)CC2)c1ccccc1 (stereo unspecified) | 10.4 µM (active)
5 | COc1ccc(S(=O)(=O)NCC(c2ccco2)N2CCOCC2)cc1 (stereo unspecified) | inactive
6 | COc1cccc(C(=O)Nc2nnc(S(=O)(=O)N(C)c3ccccc3)s2)c1 | inactive
7 | CN(Cc1ccccc1)c1nc2c(c(=O)[nH]c(=O)n2C)n1CCSc1nc2ccccc2[nH]1 | 8.28 µM (active)
8 | O=C(c1cc(-c2ccc(Cl)cc2)on1)N1CCN(c2ccccc2)CC1 | inactive
9 | O=C1CCCC2=C1C(c1cccs1)CC(=O)N2c1ccc(F)cc1 (stereo unspecified) | inactive
10 | NS(=O)(=O)c1ccc(N=Nc2c(O)[nH]c3ccc(Br)cc23)cc1 | inactive
11 | COc1ccc(NC(=O)CSc2nc(SC)ns2)c(OC)c1 | inactive
12 | CCOC(=O)N1CCN(S(=O)(=O)c2ccc(Br)cc2)CC1 | inactive
13 | CCCNC(=O)COc1coc(CN2CCN(Cc3ccccc3)CC2)cc1=O | inactive
14 | Cc1nc2ccccc2n1CC(O)c1ccccc1 (stereo unspecified) | inactive
15 | Cc1ccc(OCCCC(=O)Nc2ccc(S(=O)(=O)Nc3cc(C)nc(C)n3)cc2)cc1 | inactive
16 | O=C(CCS(=O)(=O)c1ccc2c(c1)NC(=O)CS2)NCc1ccccc1Cl | inactive
17 | CC1(C)CC(=O)c2ccc(O)cc2O1 | inactive
18 | O=C(O)c1ccccc1-c1ccccc1C(=O)Nc1ccccc1Br | inactive
19 | O=C(Nc1cccc(F)c1)[C@@H]1CCCN1 | inactive
20 | O=c1c2ccccc2oc2nc3n(c(=O)c12)CCCS3 | inactive
21 | CN1C2C=C(N(C(=O)c3ccc(Cl)cc3)c3ccccc3)CC1CC2 (stereo unspecified) | inactive
22 | CCNS(=O)(=O)c1ccc(CCC(=O)N2CCN(c3ccc(OC)cc3)CC2)cc1 | inactive
23 | O=C1CN(C(=O)c2cc(F)cc(F)c2)c2ccccc2N1 | inactive
24 | COC(=O)c1cc(S(=O)(=O)Nc2ccc(C)c(F)c2)c[nH]1 | inactive
25 | COc1ccccc1CNC(=O)C1CCN(S(C)(=O)=O)CC1 | inactive
26 | O=C(CN1C(=O)S/C(=C\c2ccccc2F)C1=O)NCCCn1ccnc1 | inactive

Row | Structure (SMILES) | Potency
27 | CC(C)[C@@H](C(=O)O)N(Cc1cccc(CN([C@H](C(=O)O)C(C)C)S(C)(=O)=O)c1)S(C)(=O)=O | inactive
28 | COc1ccc(CNC(=O)COC(=O)c2c(C)nn(-c3ccccc3)c2C)cc1OC | inactive
29 | COc1ccc(N(C(=O)c2cccnc2)S(=O)(=O)c2ccc3c(c2)n(C)c(=O)n3C)cc1 | inactive
30 | CCC(=O)Nc1cc(C(F)(F)F)ccc1N1CCCC1 | inactive
31 | NS(=O)(=O)c1ccc2nc(NC(=O)CS(=O)(=O)c3ccc(F)cc3)sc2c1 | inactive
32 | COC(=O)c1cnc(Nc2cc(C)ccc2OC)c2ccccc12 | 10.4 µM (active)
33 | COc1ccc(CN2CCN(C(=O)c3cc(C4CC4)nn3-c3ccccc3)CC2)cc1F | 8.28 µM (active)
34 | Cc1ccc(CNS(=O)(=O)CCNC(=O)c2ccccc2)cc1 | inactive
35 | COC(=O)C1=C(C)Nc2ncnn2C1c1cccnc1 (stereo unspecified) | inactive
36 | COC(=O)c1ccc(COC(=O)c2cnc(Cl)c(Cl)c2)cc1 | inactive
37 | O=C(Nc1ccc(S(=O)(=O)N2CCCCC2)cc1)c1cnccn1 | inactive
38 | CN(CC(=O)Nc1cccc(F)c1)C(=O)C1=COCCO1 | inactive
39 | CN1C(=O)/C(=C/c2ccc(C(=O)NC3CCCC3)cc2)Oc2ccccc21 | inactive
40 | COc1cc(/C=N/NC(=O)c2ccoc2C)ccc1OCCN1CCCCC1 | inactive
41 | CC(NC(=O)c1cccc(S(=O)(=O)N2CCc3ccccc3C2)c1)c1ccco1 (stereo unspecified) | inactive
42 | Cc1[nH]nc(-c2ccc(OCc3cnn(-c4ccccc4)c3)cc2O)c1Oc1ccc(Cl)cc1 | 5.22 µM (active)
43 | O=C(CCc1nnc2ccc(NCc3ccco3)nn12)Nc1cc(F)ccc1F | inactive
44 | Cc1ccc(-c2nnc(SCC(=O)N/N=C/c3cccs3)n2-c2ccc(C)cc2)cc1 | inactive
45 | CCCNC(=O)c1ccc(N2CCC3(CC2)CC(c2ccc(Cl)cc2)=NO3)c([N+](=O)[O-])c1 | inactive
46 | C[n+]1ccccc1C1CCCC/C1=N\Nc1ccc([N+](=O)[O-])cc1[N+](=O)[O-] (stereo unspecified) | 3.7 µM (active)
47 | Cc1cc(C)cc(NC(=O)C2CCCN2S(=O)(=O)c2cccc3cccnc23)c1 (stereo unspecified) | inactive
48 | COc1ccc(CN2CCN(C(=O)CCC(=O)Nc3nnc(C(C)C)s3)CC2)cc1F | inactive
49 | CC(O)COc1ccccc1 (stereo unspecified) | inactive
50 | COc1ccccc1Nc1nnc(SC(C)C(=O)NC2CC2)s1 (stereo unspecified) | 10.4 µM (active)
51 | CCc1cc(=O)oc2c(C)c(OCC(=O)NCCN3CCOCC3)ccc12 | inactive
52 | Cc1ccc(C23CC4CC(CC(C(=O)NCC(=O)O)(C4)C2)C3)cc1 | inactive

Row | Structure (SMILES) | Potency
53 | CCOC(=O)c1c(CN2CCOCC2)n(-c2ccccc2)c2ccc(O)cc12 | 10.4 µM (active)
54 | Cc1ccc(C)c(NC(=O)C2CCCN2C(=O)OC(C)(C)C)c1 (stereo unspecified) | inactive
55 | Cc1cccc(N(C(=O)c2sc(C)nc2C)C(C(=O)NCC2CCCO2)c2ccccc2)c1 (stereo unspecified) | inactive
56 | CCOc1ccc(NC(=O)CCC(=O)N/N=C/c2ccc([N+](=O)[O-])s2)cc1 | 11.7 µM (active)
57 | Cc1ccc(C)c(N(CC(=O)NCc2ccco2)C(=O)CCC(=O)Nc2ccccn2)c1 | 14.7 µM (active)
58 | O=C(Nc1ccc(F)cc1)C1CCCN(S(=O)(=O)c2ccc(-n3cnnn3)cc2)C1 (stereo unspecified) | inactive
59 | Cn1cc(/C=C/c2nc3ccccc3c(=O)n2-c2cccc([N+](=O)[O-])c2)c2ccccc21 | 10.4 µM (active)
60 | COc1ccc(N(CC(=O)N2CCCCCC2)S(=O)(=O)c2ccccc2)cc1 | inactive
61 | CC(C)c1ccc(/C=C2\NC(=O)NC2=O)cc1 | inactive
62 | Cc1ccc(NC(=O)CSc2nnc(CNC(=O)c3ccccc3F)o2)cc1Cl | inactive
63 | Cc1ccc(N(Cc2ccccc2O)C(=O)c2ccccc2F)cc1 | 9.28 µM (active)
64 | CCCn1nc(NC(=O)C(C)C)c2cc3cc(OC)ccc3nc21 | 11.7 µM (active)
65 | COc1ccc(NC(=O)CCCC(=O)c2ccccc2)cc1 | inactive
66 | Cc1ccc(S(=O)(=O)NCCC(=O)NC2CCN(Cc3ccccc3)CC2)cc1 | inactive
67 | CC(NC(=O)CN(C)S(=O)(=O)c1ccc(F)cc1)C1CC2CCC1C2 (stereo unspecified) | inactive
68 | CC(=O)CC[C@@H](C)O[C@@H]1OC(C)[C@H](O)CC1O (stereo partly specified) | inactive
69 | CC1=NC2(CCCc3c2no[n+]3[O-])N(O)C1(C)C (stereo unspecified) | 7.38 µM (active)
70 | Cc1cccc(CNS(=O)(=O)c2ccc(-c3cnc(C4CC4)o3)cc2)c1 | inactive
71 | Cc1onc(-c2ccc(Cl)cc2)c1-c1ccnn1S(=O)(=O)c1ccc(Cl)cc1 | 1.04 µM (active)
72 | COc1ccc(C)cc1N(CC(=O)N1CCCC1)S(=O)(=O)c1ccccc1 | inactive
73 | Clc1cccc(Cl)c1OCCOCCNCc1ccccc1 | inactive
74 | CCOC(=O)c1cc(-c2ccccc2C)n(Cc2cc(C)no2)n1 | inactive
75 | O=C(O)Cc1sc(-c2ccccc2)nc1-c1cccs1 | inactive
76 | Cc1ccc(NC(=O)Cc2nc(COC(=O)C(C)NS(=O)(=O)c3ccc(C)cc3)cs2)cc1 (stereo unspecified) | inactive
77 | COc1cccc(N2CC(C(=O)Nc3c(C)cccc3C)CC2=O)c1 (stereo unspecified) | inactive
78 | CN(Cc1ccccc1)C(=O)CSc1nc2ccccc2[nH]1 | inactive

Row | Structure (SMILES) | Potency
79 | COc1ccc(Cl)cc1NC(=O)C(C)N1CCc2ccccc21 (stereo unspecified) | 6.57 µM (active)
80 | CCN(CC)c1ccc2oc(=O)c(C)nc2c1 | 1.47 µM (active)
81 | CCOc1ccc(CC(=O)NC2CCN(Cc3ccccc3)CC2)cc1 | inactive
82 | CCn1c(SCC(=O)NNC(=O)c2ccc(OC)cc2)nnc1C(C)C | inactive
83 | O=C(CN1C(=O)COc2ccccc21)NCCN1CCc2ccccc2C1 | inactive
84 | CC(=O)Nc1ccc(NC(=O)CSc2nnnn2-c2ccccc2F)cc1 | inactive
85 | CC(C)N(Cc1ccccc1)C(=O)COC(=O)c1ccccc1SCC(=O)N1CCCC1 | inactive
86 | COc1cc(C(=O)OCC(=O)NC(C)CCc2ccccc2)cc(OC)c1OC (stereo unspecified) | inactive
87 | CC(OC(=O)CN1C(=O)COc2ccccc21)C(=O)NCc1ccc(F)cc1 (stereo unspecified) | inactive
88 | CCOc1cc(N2CCOCC2)c(OCC)cc1NC(=O)COc1cccc2cccnc12 | 3.29 µM (active)
89 | NS(=O)(=O)c1ccc(CCNC(=O)CCCn2c(SCC(=O)N3CCCC3)nc3ccsc3c2=O)cc1 | inactive
90 | CC(=O)Nc1ccc(NC(=O)CCCNC(=O)c2ccc(Cl)cc2)cc1 | inactive
91 | CCOC(=O)N1CCN(C(=O)C(C)NC(=O)c2ccco2)CC1 (stereo unspecified) | inactive
92 | O=C(NCCN1CCOCC1)c1ccc2c(c1)ncn2C1CCCC1 | inactive
93 | CN(C)c1ccc(N/C=C/C(=O)C(F)(F)F)cc1 | 9.28 µM (active)
94 | COc1ccc2c(c1)c1nc3n(c(=O)c1n2CC(=O)Nc1ccccc1)CCS3 | inactive
95 | O=C(Cn1nc([N+](=O)[O-])nc1Br)NC1CCCCC1 | 1.47 µM (active)
96 | COc1ccc(OCC(=O)OCC(=O)Nc2ccc(S(=O)(=O)N3CCCCC3)cc2)cc1 | inactive
97 | Cc1nc(NNC(=O)c2ccccc2)cc(-c2ccccc2)n1 | inactive
98 | N#Cc1c(NC(=O)CCCN2C(=O)c3ccccc3C2=O)oc(-c2ccccc2)c1-c1ccccc1 | inactive
99 | COc1ccc(/C=C(\NC(=O)c2ccccc2)C(=O)NCCN2CCOCC2)cc1OC | inactive
100 | CN(C)C(=O)CCC(=O)N1CCCCC1C(=O)Nc1ccc(Oc2ccccc2F)cc1 (stereo unspecified) | inactive
101 | CCn1c(-c2ccncc2)n[nH]c1=S | inactive
